The values that follow come from PubChem BioAssay AID1946 (Johns Hopkins Ion Channel Center, 2009).

Out of some 2,400 compounds screened, about 180 (7.5%) were called active.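 How the source made its calls: active means readout below zero, meaning a drop past 3 SD under the dofetilide-free negative control mean; inactive means the rest.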 This excerpt belongs to a sample that is enriched for actives.

For this assay, the target named is Potassium voltage-gated channel subfamily KQT member 2 (Rattus norvegicus) (UniProt O88943). The assay can be described thus: KCNQ2 blockade in CHO cells – cell-based, FluxOR thallium flux, counter-screen for hERG block protector project, confirmation (AID 1946). The note with it: FluxOR thallium flux fluorescence, at 10 µM, stronger effect = lower value, zero marks the 3-SD hit cutoff. On the technique in general: Counterscreens check selectivity or assay interference.
Sequence of Potassium voltage-gated channel subfamily KQT member 2 (Rattus norvegicus) (O88943 whole entry, looked up): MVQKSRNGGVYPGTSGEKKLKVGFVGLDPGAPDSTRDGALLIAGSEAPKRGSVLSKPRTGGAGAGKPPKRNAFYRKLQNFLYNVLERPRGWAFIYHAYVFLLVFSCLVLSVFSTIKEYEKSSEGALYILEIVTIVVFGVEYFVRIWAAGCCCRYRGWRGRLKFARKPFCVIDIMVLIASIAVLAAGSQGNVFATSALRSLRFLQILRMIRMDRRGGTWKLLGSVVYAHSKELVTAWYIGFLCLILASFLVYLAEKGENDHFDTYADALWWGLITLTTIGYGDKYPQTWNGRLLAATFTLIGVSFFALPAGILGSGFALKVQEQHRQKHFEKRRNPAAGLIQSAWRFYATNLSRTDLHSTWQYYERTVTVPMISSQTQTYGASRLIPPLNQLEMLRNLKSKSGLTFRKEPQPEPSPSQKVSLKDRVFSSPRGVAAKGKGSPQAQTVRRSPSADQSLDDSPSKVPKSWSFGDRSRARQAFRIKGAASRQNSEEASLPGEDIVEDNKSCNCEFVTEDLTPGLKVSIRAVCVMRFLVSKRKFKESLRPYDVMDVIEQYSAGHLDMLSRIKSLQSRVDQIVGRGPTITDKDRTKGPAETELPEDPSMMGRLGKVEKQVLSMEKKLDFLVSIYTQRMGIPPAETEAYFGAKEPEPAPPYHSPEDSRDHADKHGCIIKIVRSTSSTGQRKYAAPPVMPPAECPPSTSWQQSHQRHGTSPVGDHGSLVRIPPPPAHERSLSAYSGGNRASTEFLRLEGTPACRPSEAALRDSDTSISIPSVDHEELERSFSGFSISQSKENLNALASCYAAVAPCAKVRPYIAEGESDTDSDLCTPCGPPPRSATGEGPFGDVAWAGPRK
In the case of `CN1C(=O)/C(=N/OC(=O)c2ccccc2)c2ccccc21`, the activity change vs negative control was 8% (inactive).
The figure for `COc1ccc(C(=O)NC(=S)N2CCC(C)CC2)cc1Br` is 74.7% (inactive).
The figure for `CCc1ccc(S(=O)(=O)NC(=S)NC2CCCCC2)cc1` is 83.7% (inactive); for `O=C(NC(=S)NNC(=O)[C@H]1C[C@@H]1c1ccccc1)c1cccc(F)c1` it is -9% (active).
In the case of `COc1cccc(NC(=O)c2nn(-c3ccc(OC)cc3OC)c(=O)c3ccccc23)c1`, the activity change vs negative control was 15.7% (inactive).
Take `Cc1ccc(C(=O)NC(=S)N(C)C2CCCCC2)cc1`: the activity change vs negative control was 27.3% (inactive).
Consider `COc1ccc(/C=C/C(=O)Nc2ccccc2C(=O)O)cc1`, for which the activity change vs negative control was 27.2% (inactive).
In the case of `Cc1[nH]n2c(=O)cc(C(C)(C)C)nc2c1-c1ccccc1` it was 38.2% (inactive); in that of `O=C(COc1ccc(C(=O)c2ccccc2)cc1)Nc1cccnc1`, -20.5% (active); in that of `COc1cccc(C(=O)NNC(=O)C(=O)Nc2ccc(C)cc2)c1`, 99.7% (inactive).
Consider `Cc1nc(SCC(=O)NCC2CCCO2)c2c3c(sc2n1)CCCC3` (stereo not drawn), for which the activity change vs negative control is 32.5% (inactive).
Consider `CC(C)Oc1cccc(C(=O)N2CCCC2)c1`, for which the activity change vs negative control is 9.7% (inactive).
`COC(=O)CNc1nc(Cl)nc(Nc2ccc(C)cc2)n1`: the activity change vs negative control is -0.4% (active).
The figure for `Cc1c(/C=C2\SC(=O)N(CC(=O)Nc3ccc4c(c3)OCO4)C2=O)c2ccccc2n1C` is 8% (inactive).
Turning to `O=[N+]([O-])c1ccc(S(=O)(=O)Nc2ccc(S(=O)(=O)N3CCCC3)cc2)cc1`, the activity change vs negative control is -0.3% (active).
As to `O=C(CN1C(=O)S/C(=C\c2cccs2)C1=O)Nc1ccc(C(=O)O)c(O)c1`, the activity change vs negative control is 44.5% (inactive).
The figure for `CCn1c(SCC(N)=O)nc2sc3c(c2c1=O)CCCC3` is 60.6% (inactive); for `CN(C)c1oc(-c2ccccc2)nc1C#N` it is -1.7% (active); for `Cc1csc(NC(=O)c2cc3c(s2)CCCC3)n1` it is 49.2% (inactive).
The figure for `CC(C)(C)NC(=O)C(=O)NNC(=O)c1cccc(Br)c1` is 40% (inactive); for `COc1cccc2sc(Nc3nnc(-c4ccc(F)cc4)o3)nc12` it is 69.1% (inactive).
In the case of `COc1ccccc1Cn1c(=S)[nH]c2ccc(Br)cc2c1=O` it was 7.2% (inactive).
With `Cc1ccc(NC(=O)CSc2nnc(-c3cccnc3)n2-c2ccc(C)cc2)cc1`, the activity change vs negative control is 12.3% (inactive).
In the case of `N#Cc1cc(-c2ccccc2)nnc1Oc1ccccc1` it was -0.2% (active); in that of `CCCN1C(=O)/C(=C/c2ccc3c(c2)OCO3)NC1=S`, 19.4% (inactive).
The figure for `Cc1ccc(/C=N/NC(=O)c2cc(-c3ccncc3)nc3ccccc23)o1` is 2.6% (inactive); for `COc1ccccc1NC(=O)C(=O)NNC(=O)COc1ccc2ccccc2c1` it is 115% (inactive).
Consider `CCc1ccc(NC(=O)C(=O)NNC(=O)c2ccc(OC)cc2)cc1`, for which the activity change vs negative control is 122% (inactive).
In the case of `O=C1CC(C(=O)N2CCOCC2)C2(CCCCC2)O1` (stereo not drawn) it was -1% (active); in that of `CCn1nnnc1SCC(=O)N1c2ccccc2Sc2ccccc21`, 5.3% (inactive); in that of `COc1ccc2c(c1)O[C@@H](c1cccc(C(F)(F)F)c1)[C@H](OC(=O)NCCc1ccc(OC)c(OC)c1)C2=O`, 20.4% (inactive).
In the case of `O=C(Nc1cccnc1)c1ccc(COc2cc(Cl)ccc2Cl)o1`, the activity change vs negative control is -5.5% (active).
The figure for `O=C(Nc1nc(=O)c2ccccc2s1)c1ccc(Cl)cc1` is 23.9% (inactive); for `O=C(CN1C(=O)COc2ccccc21)NCCCN1CCOCC1` it is 6.2% (inactive).
Consider `CCc1nnc(NC(=O)CSc2nc(-c3ccccc3)cc(-c3ccc(OC)cc3)c2C#N)s1`, for which the activity change vs negative control is 5.3% (inactive).
As to `Cc1c(N2C(=O)/C(=C\c3ccccc3O)SC2=S)c(=O)n(-c2ccccc2)n1C`, the activity change vs negative control was 90% (inactive).
In the case of `COc1ccc(COC(=O)C2CCN(S(=O)(=O)c3cccs3)CC2)cc1` it was 9.3% (inactive); in that of `COc1cccc(OCC(=O)NNC(=O)C(=O)Nc2ccc(OC)cc2OC)c1`, 43.2% (inactive); in that of `O=C1c2ccccc2C(=O)N1c1cccnc1`, 6.9% (inactive).
The figure for `Cc1ccc(/C=C/C(=O)C2C(=O)c3ccccc3C2=O)cc1` is 69.5% (inactive); for `O=C1NC(=O)/C(=C/c2cc3c(cc2Br)OCO3)S1` it is -0.8% (active).
The figure for `CC1c2nc3ccccc3n2C(CC(=O)NCCCN2CCOCC2)C(=O)N1Cc1ccccc1` (stereo not drawn) is 12% (inactive).
For the molecule `Cc1ccc(C(=O)NNC(=S)NC(=O)c2ccc(Cl)cc2)cc1`, the activity change vs negative control was 0.8% (inactive).
In the case of `O=C(/C=C/Nc1ccc(F)cc1)c1ccco1` it was 12.2% (inactive); in that of `COC(=O)CNC(=S)NC(=O)c1ccc(C(C)(C)C)cc1`, 1.6% (inactive).
In the case of `O=C(O)Cn1cc(CN2CCOCC2)c2ccccc21` it was 2.7% (inactive); in that of `Cc1ccc(C(=O)N2CCN(c3ccccc3)CC2)cc1S(=O)(=O)N1CCCC1`, 29.7% (inactive); in that of `CCOC(=O)C1=NN(C(=O)c2ccccc2)C(O)(c2ccc(C)cc2)C1` (stereo not drawn), 32% (inactive).
The figure for `O=C(CSc1cn(CC(=O)N2CCCC2)c2ccccc12)NCC1CCCO1` (stereo not drawn) is -4.5% (active); for `S=c1[nH]cc(Cc2ccccc2)s1` it is 25.1% (inactive); for `O=C(NC(=S)N(CCc1ccccc1)CCc1ccccc1)c1ccco1` it is 67.4% (inactive).
With `S=c1nc(SCc2ccccc2)[nH]c2ccccc12`, the activity change vs negative control was 95.4% (inactive).
The figure for `Cc1nnc(SCC(=O)Nc2nccs2)n1N` is 10.1% (inactive); for `COc1cc(/C=C2/OC(=O)c3cc([N+](=O)[O-])ccc32)cc(OC)c1OC` it is -0.9% (active); for `C/C(=N\NC(=O)c1cc2ccccc2cc1O)c1ccc(C)o1` it is 53.8% (inactive).
In the case of `CCOC(=O)c1sc2ncnc(NCc3ccco3)c2c1C` it was 66.3% (inactive); in that of `Cc1sc2nc(CN3CCOCC3)[nH]c(=S)c2c1C`, 108% (inactive); in that of `O=C(Nc1cccc2[nH]ncc12)c1ccc(F)cc1`, -2.9% (active).
The figure for `COCCn1c(SCC(=O)Nc2cc(C)cc(C)c2)nc2ccccc2c1=O` is 12% (inactive); for `NC(=O)C1CCN(C(=O)c2cc3c(s2)CCCC3)CC1` it is 41.4% (inactive); for `CCCCn1c(N)c(C(=S)NC(=O)CC(C)(C)C)c(=O)n(C)c1=O` it is 40.5% (inactive).
For the molecule `S=c1[nH]nc(-c2ccco2)n1/N=C/C(Cl)=C/c1ccccc1`, the activity change vs negative control was 10.3% (inactive).
In the case of `CCOC(=O)C(=CNc1cc(C)ccn1)C(=O)OCC` it was 18.2% (inactive); in that of `O=C(Nn1c(O)c(C=C2N=c3ccccc3=N2)sc1=S)c1cccc(Cl)c1`, 6.4% (inactive).
The figure for `Cc1ccc(Cc2c[nH]c(=S)s2)cc1` is 76.4% (inactive); for `Cc1cc(SCC(=O)c2cccc([N+](=O)[O-])c2)nc(=O)[nH]1` it is 7.5% (inactive); for `O=C(Nc1ccc(Cl)c(-c2nc3ccccc3[nH]2)c1)c1cccnc1` it is -19.3% (active).
With `COc1ccc(NC(=S)NC(=O)c2csnn2)cc1`, the activity change vs negative control is 81.7% (inactive).
In the case of `Cc1cccnc1NC(=O)c1csnn1`, the activity change vs negative control was 14.2% (inactive).
With `COc1ccc([N+](=O)[O-])cc1N(CC(=O)NCc1ccco1)S(C)(=O)=O`, the activity change vs negative control was 9.4% (inactive).
The figure for `CCC1=NN(C(=O)c2ccc(Cl)cc2)C(O)(c2ccc(C)cc2)C1` (stereo not drawn) is 11.1% (inactive).
Regarding `O=C(NC(=S)Nc1ncc(Br)cc1Br)c1ccccc1`, the activity change vs negative control is 28.8% (inactive).
Take `O=C(Nc1nnc(-c2ccccc2)o1)c1ccc(Cl)cc1`: the activity change vs negative control was 13.6% (inactive).
Regarding `CC1CCN(C(=S)NC(=O)c2cccs2)CC1`, the activity change vs negative control was 23.7% (inactive).
In the case of `CCOC(=O)c1sc(NC(=S)NC(=O)c2cccc(OC)c2)nc1C` it was 28.4% (inactive); in that of `COCC(=O)Nc1cc(C)cn(Cc2c(F)cccc2Cl)c1=O`, -0.6% (active).
`COc1ccc(-c2nc(=S)c3ccc4ccccc4c3[nH]2)cc1`: the activity change vs negative control was 74.5% (inactive).
The figure for `C=CCn1c(O)c(N=NC(=S)Nc2ccccc2F)c2cc(S(=O)(=O)N3CCOCC3)ccc21` is -2.3% (active).
The figure for `Cc1c(C(=O)NC(=S)NCc2cccnc2)oc2ccccc12` is 5.5% (inactive); for `Cc1ccc(CNC(=O)C2=CCN(S(=O)(=O)c3ccc(C)cc3)CC2)cc1` it is 6.4% (inactive).
On to `Cc1ccc(S(=O)(=O)Nc2ccc(O)c3ccccc23)c(C)c1`, for which the activity change vs negative control was -3.3% (active).
In the case of `CC(NC(=S)NC1CCCCC1)c1ccccc1` (stereo not drawn), the activity change vs negative control is 29.9% (inactive).
In the case of `CCOC(=O)C(C)Sc1nc2c(c(-c3cccs3)c1C#N)CCC2` (stereo not drawn) it was 6.3% (inactive); in that of `CC(=O)Nc1ccc(S(=O)(=O)N2CCC(C(=O)O)CC2)cc1`, -3% (active).
The figure for `CCOc1ccc(C(=O)NC(=S)N(Cc2ccccc2)Cc2ccccc2)cc1` is 15.8% (inactive); for `S=c1nc(C2CCCCC2)n(-c2ccccc2)[nH]1` it is 72.6% (inactive); for `c1ccc2c(c1)c1ccccc1n1c(-c3ccc4c(c3)OCO4)nnc21` it is 11.9% (inactive).
The figure for `CC(C)COn1c(=S)[nH]c2ccccc2c1=O` is 34.7% (inactive); for `CCOC(=O)c1nnn(CC(=O)Nc2ccccc2OC)c1C(=O)OCC` it is 7.9% (inactive).
With `Nc1nc2c(s1)CCc1c-2cnn1-c1ccccc1`, the activity change vs negative control was -0.2% (active).
The figure for `O=C1C=C(Nc2cccc3cccnc23)c2ccccc2C1=O` is 14.9% (inactive); for `C=CCn1c(=S)[nH]c2cc(-c3ccccc3)sc2c1=O` it is 17.5% (inactive).
The figure for `C/C(=N\Nc1nc2ccccc2nc1C)c1ccccc1O` is 35.1% (inactive); for `CC(NC(=O)c1ccncc1)C(C)(C)C` (stereo not drawn) it is 32.4% (inactive); for `COc1ccccc1NC(=O)C(=O)NNC(=O)c1ccco1` it is 47.8% (inactive).
Consider `COC(=O)c1ccc(C(=O)NC(=S)Nc2nc3c(s2)CCCC3)cc1`, for which the activity change vs negative control is 37.8% (inactive).
The figure for `O=C(Nc1cccnc1)c1ccc(COc2ccccc2Br)o1` is 7.9% (inactive); for `O=C(/C=C/Nc1ccc(F)c(F)c1)c1cccs1` it is -2.9% (active).
